PubChem BioAssay AID602143 (Vanderbilt Specialized Chemistry Center, 2011)
The source made the active and inactive calls. Rule as the data show it: active = remaining activity below about 50%; inactive = the rest.

target: Phospholipase D2 (Homo sapiens) (UniProt O14939); experiment: PLD2 inhibitors in cells, cell-based, HEK293, single concentration (AID 602143); settings: HEK293 cellular PLD2 activity, percent of control; stronger effect = lower value;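 also: tested at 200 nM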
Sequence (O14939 whole entry, looked up): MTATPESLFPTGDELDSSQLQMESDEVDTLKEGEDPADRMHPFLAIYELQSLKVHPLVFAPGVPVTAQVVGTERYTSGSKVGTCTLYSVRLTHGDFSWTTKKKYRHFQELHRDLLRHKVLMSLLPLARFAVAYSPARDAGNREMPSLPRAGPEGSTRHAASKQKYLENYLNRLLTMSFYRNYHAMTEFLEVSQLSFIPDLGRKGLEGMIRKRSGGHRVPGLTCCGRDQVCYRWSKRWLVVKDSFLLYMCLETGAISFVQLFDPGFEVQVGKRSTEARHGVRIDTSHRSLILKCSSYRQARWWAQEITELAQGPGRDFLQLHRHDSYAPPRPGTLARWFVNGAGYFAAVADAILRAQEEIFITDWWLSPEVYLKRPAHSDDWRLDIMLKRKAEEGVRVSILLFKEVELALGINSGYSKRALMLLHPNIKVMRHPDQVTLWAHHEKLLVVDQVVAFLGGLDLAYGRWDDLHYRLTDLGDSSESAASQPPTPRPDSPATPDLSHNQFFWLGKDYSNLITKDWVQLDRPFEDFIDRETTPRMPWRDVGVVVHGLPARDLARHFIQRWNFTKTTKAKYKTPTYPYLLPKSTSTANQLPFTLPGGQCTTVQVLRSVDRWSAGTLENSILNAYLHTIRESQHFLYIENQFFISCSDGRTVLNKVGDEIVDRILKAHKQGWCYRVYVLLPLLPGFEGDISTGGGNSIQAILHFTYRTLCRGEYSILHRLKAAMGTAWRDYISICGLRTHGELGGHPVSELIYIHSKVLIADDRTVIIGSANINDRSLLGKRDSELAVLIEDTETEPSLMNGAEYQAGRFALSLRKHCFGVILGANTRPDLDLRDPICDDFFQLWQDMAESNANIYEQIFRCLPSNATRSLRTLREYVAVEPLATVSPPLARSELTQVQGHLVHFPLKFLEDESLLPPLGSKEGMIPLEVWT
Sequence (O14939 whole entry, looked up): as above

Row | Structure (SMILES) | remaining activity
1 | C[C@@H](CN1CCC(c2nc3ccccc3[nH]2)CC1)NC(=O)c1ccc2ccccc2c1 | 86.5% (inactive)
2 | O=C(NCCN1CCC2(CCc3ccccc32)CC1)c1cnc2ccccc2c1 | 100% (inactive)
3 | C[C@@H](CN1CCC2(CC1)CN(S(C)(=O)=O)c1ccccc12)NC(=O)c1cnc2ccccc2c1 | 136% (inactive)
4 | O=C(c1ccc(Cl)cc1)N1CCC(n2c(=O)[nH]c3cc(Cl)ccc32)CC1 | 60.2% (inactive)
5 | O=C(NCCN1CCN(c2ccccn2)CC1)c1ccc(Cl)cc1 | 106% (inactive)
6 | Cn1c(=O)n(C2CCN(CCNC(=O)c3ccc4ccccc4c3)CC2)c2ccccc21 | 52.7% (inactive)
7 | O=C(NCCN1CCN(c2ccncc2)CC1)c1ccc(F)cc1O | 112% (inactive)
8 | Cc1ccc(C(=O)N[C@@H](C)CN2CCC(n3c(=O)[nH]c4c(F)cccc43)CC2)cc1 | 98.2% (inactive)
9 | Cn1c(=O)n(C2CCN(CCNC(=O)[C@H]3C[C@@H]3c3ccccc3)CC2)c2ccccc21 | 78.4% (inactive)
10 | C[C@@H](CN1CCC(n2c(=O)[nH]c3ccccc32)CC1)NC(=O)c1ccc(C(F)(F)F)cc1 | 76.2% (inactive)
11 | O=C(NCCN1CCC(C(=O)NCc2ccc(Cl)cc2)CC1)c1ccc2ccccc2c1 | 106% (inactive)
12 | O=C(NCCN1CCC(n2nnc3ccccc32)CC1)C1CC1c1ccccc1 (stereo not given) | 78.1% (inactive)
13 | O=C(NCCN1CCC(n2c(=O)[nH]c3ccccc32)CC1)c1cnc2ccccc2n1 | 87.4% (inactive)
14 | C[C@@H](CN1CCC(n2c(=O)[nH]c3cc(F)ccc32)CC1)NC(=O)c1ccc(F)c(F)c1 | 85.2% (inactive)
15 | CC(C)[C@@H](CN1CCC(n2c(=O)[nH]c3ccccc32)CC1)NC(=O)c1ccc(F)cc1 | 82% (inactive)
16 | O=C(NCCN1CCC(n2c(=O)[nH]c3ccccc32)CC1)Nc1cccc(C(F)(F)F)c1 | 131% (inactive)
17 | C[C@@H](CN1CCC2(CC1)CCN(C)C2=O)NC(=O)c1cnc2ccccc2c1 | 113% (inactive)
18 | C[C@H](CN1CCC2(CC1)CNc1ccccc12)NC(=O)c1cnc2ccccc2c1 | 104% (inactive)
19 | O=C(NCCN1CCC(n2c(=O)[nH]c3cc(I)ccc32)CC1)C1CC1c1ccccc1 (stereo not given) | 57.2% (inactive)
20 | O=C(NCCN1CCN(c2ccncc2)CC1)c1cc2cc(F)ccc2[nH]1 | 65.5% (inactive)

Row | Structure (SMILES) | remaining activity
21 | O=C(NCCN1CCC(n2c(=O)[nH]c3ccccc32)CC1)NC(c1ccccc1)c1ccccc1 | 123% (inactive)
22 | COc1ccc2c(c1)c(CC(=O)NCCN1CCC(n3c(=O)[nH]c4ccccc43)CC1)c(C)n2C(=O)c1ccc(Cl)cc1 | 73.8% (inactive)
23 | C[C@@H](CN1CCC(n2c(=O)[nH]c3ccccc32)CC1)NC(=O)c1cc2ccccc2[nH]1 | 0.434% (active)
24 | C[C@@H](CN1CCC2(CNCc3ccccc32)C1)NC(=O)c1ccc2ccccc2c1 (stereo not given in full) | 91% (inactive)
25 | O=C(NCCN1CCC(n2c(=O)[nH]c3cc(I)ccc32)CC1)c1ccc(Cl)cc1 | 36.7% (active)
26 | COc1cc(C(=O)NCCN2CCN(c3ccncc3)CC2)ccc1N | 130% (inactive)
27 | O=C(NCCN1CCN(c2ncccn2)CC1)c1ccc2ccccc2c1 | 90.4% (inactive)
28 | C[C@@H](CN1CCC(n2c(=O)[nH]c3ccc(F)cc32)CC1)NC(=O)c1ccc(Cl)cc1 | 68.3% (inactive)
29 | C[C@H](CN1CCC(n2c(=O)[nH]c3cc(Cl)ccc32)CC1)NC(=O)c1cc2ccccc2[nH]1 | 25% (active)
30 | Cn1c(C(=O)NCCN2CCN(c3ccncc3)CC2)cc2ccccc21 | 109% (inactive)
31 | O=c1[nH]c2ccccc2n1C1CCN(CCNC(=S)Nc2ccccc2F)CC1 | 87.4% (inactive)
32 | O=C(NCCN1CCC2(CC1)CNCc1ccccc12)c1cnc2ccccc2c1 | 97.1% (inactive)
33 | O=C(NCCN1CCC(n2c(=O)[nH]c3ccccc32)CC1)c1cccc2ccc3ccccc3c12 | 65.9% (inactive)
34 | O=C(NCCN1CCC(n2c(=O)[nH]c3ccccc32)CC1)c1ccc2c(c1)CCCC2 | 96.1% (inactive)
35 | O=C(NCCN1CCC2(CC1)CNc1ccccc12)c1cnc2ccccc2c1 | 90% (inactive)
36 | NC1(CN2CCC(c3nc4ccccc4[nH]3)CC2)CCCC1 (tested in a mixture with another compound) | 105% (inactive)
37 | O=C(NCCN1CCN(c2ccncc2)CC1)c1ccccc1-c1ccccc1 | 83.2% (inactive)
38 | CS(=O)(=O)N1CC2(CCN(CCNC(=O)c3cnc4ccccc4c3)CC2)c2ccccc21 | 83.7% (inactive)
39 | C[C@@H](CN1CCC(n2nnc3cc(C(F)(F)F)ccc32)CC1)NC(=O)c1ccc2ccccc2c1 | 107% (inactive)
40 | CC(C(=O)NCCN1CCC(n2c(=O)[nH]c3ccccc32)CC1)(c1ccccc1)c1ccccc1 | 65.3% (inactive)
